# PubChem BioAssay (Tox21)
# Values without a mark were called inactive. Records with an inconclusive call do not appear. Where a call stands in place of a potency, no number is given. Calls of active or inactive are those of the source. Unless noted, the call rests on the fitted dose curve; in most records, active means well fitted curve in the direction sought with a large enough effect in the repeat runs; inconclusive means weak or mixed curves; inactive means no such curve, though single readings can be large; an effect the other way counts as inactive or inconclusive.
# How the values were obtained:
# [1] = qHTS assay to identify small molecule antagonists of the estrogen related receptor (ERR) signaling pathway from Tox21 library - cell viability counter screen (AID 1224834); further: nearly all actives have a fitted effect of over 30% in size; further: potency means the concentration at half of the fitted maximal effect
# In short: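 ERR reporter cells were plated 6 h before compound addition, then exposed to test compounds in DMSO for 17.5 h at 37 C. Viability was read as CellTiter-Fluor fluorescence after a 30-minute incubation at 37 C.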
# [2] = biological target: Luciferin 4-monooxygenase (Photinus pyralis) (UniProt P08659); test: qHTS assay to identify small molecule inhibitors of firefly luciferase (AID 1224835); further: nearly all actives have a fitted effect of over 25% in size; further: potency means the concentration at half of the fitted maximal effect
# Chain of Luciferin 4-monooxygenase (Photinus pyralis) (P08659 whole entry, looked up): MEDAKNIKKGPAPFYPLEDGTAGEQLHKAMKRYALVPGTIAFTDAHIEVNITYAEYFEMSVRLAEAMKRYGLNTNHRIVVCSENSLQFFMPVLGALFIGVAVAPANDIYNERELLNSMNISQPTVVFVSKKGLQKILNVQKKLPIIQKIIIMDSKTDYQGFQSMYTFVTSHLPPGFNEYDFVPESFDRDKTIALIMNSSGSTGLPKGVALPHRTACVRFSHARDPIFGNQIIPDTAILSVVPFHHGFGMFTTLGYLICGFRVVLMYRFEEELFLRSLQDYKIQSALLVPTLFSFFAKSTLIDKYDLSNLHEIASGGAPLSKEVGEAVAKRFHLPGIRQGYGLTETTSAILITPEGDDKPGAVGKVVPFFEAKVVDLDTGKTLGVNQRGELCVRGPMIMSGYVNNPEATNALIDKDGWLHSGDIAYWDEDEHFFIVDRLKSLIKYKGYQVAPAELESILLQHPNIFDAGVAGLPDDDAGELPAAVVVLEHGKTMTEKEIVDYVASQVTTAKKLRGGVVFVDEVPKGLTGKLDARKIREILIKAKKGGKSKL
# In short: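 Inhibition of purified Photinus luciferase is measured by luminescence. Substrate levels (D-luciferin, ATP) sit at their KM values. Each compound is tested in a concentration series.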
# [3] = qHTS assay to identify small molecule agonists of the constitutive androstane receptor (CAR) signaling pathway - cell viability counter screen (AID 1224836); further: nearly all actives have a fitted effect of over 45% in size; further: potency means the concentration at half of the fitted maximal effect
# In short: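 Cells were seeded and incubated 4 hrs. Compounds were added across 15 concentrations together with PK11195 at 0.75 uM final. Plates were incubated 23 hrs at 37 C. CellTiter-Fluor was added and fluorescence measured.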
# [4] = qHTS assay to identify small molecule antagonists of the constitutive androstane receptor (CAR) signaling pathway - cell viability counter screen (AID 1224837); further: nearly all actives have a fitted effect of over 45% in size; further: potency means the concentration at half of the fitted maximal effect
# In short: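 HepG2 cells stably expressing hCAR and a CYP2B6-2.2kb reporter were plated and pre-incubated 4 hr at 37 C/5% CO2, then given compounds at 15 concentrations plus 50 nM CITCO (final). After 23 hr, viability was read by CellTiter-Fluor fluorescence.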
# [5] = qHTS assay to identify small molecule antagonists of the estrogen related receptor signaling pathway with the pleiotropic PPARgamma coactivator (PGC) from Tox21 10K library - cell viability counter screen (AID 1224840; active means well fitted cell-killing curve with a large enough effect in the repeat runs, not every such curve was filed as active; further: nearly all actives have a fitted effect of over 40% in size; further: potency means the concentration at half of the fitted maximal effect)
# In short: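 PGC/ERR cells were seeded at 2,000 cells/well and left 6 hours at 37 C/5% CO2 before pin-tool addition of compounds in DMSO. After 17.5 hours at 37 C, CellTiter-Fluor was added and fluorescence read 30 minutes later.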
# [6] = biological target: Thyrotropin receptor (Homo sapiens) (UniProt P16473); test: qHTS assay to identify small molecule agonists of the thyroid stimulating hormone receptor (TSHR) signaling pathway (AID 1224843; calls by dose curve; further: nearly all actives have a fitted effect of over 45% in size)
# Chain of Thyrotropin receptor (Homo sapiens) (P16473 whole entry, looked up): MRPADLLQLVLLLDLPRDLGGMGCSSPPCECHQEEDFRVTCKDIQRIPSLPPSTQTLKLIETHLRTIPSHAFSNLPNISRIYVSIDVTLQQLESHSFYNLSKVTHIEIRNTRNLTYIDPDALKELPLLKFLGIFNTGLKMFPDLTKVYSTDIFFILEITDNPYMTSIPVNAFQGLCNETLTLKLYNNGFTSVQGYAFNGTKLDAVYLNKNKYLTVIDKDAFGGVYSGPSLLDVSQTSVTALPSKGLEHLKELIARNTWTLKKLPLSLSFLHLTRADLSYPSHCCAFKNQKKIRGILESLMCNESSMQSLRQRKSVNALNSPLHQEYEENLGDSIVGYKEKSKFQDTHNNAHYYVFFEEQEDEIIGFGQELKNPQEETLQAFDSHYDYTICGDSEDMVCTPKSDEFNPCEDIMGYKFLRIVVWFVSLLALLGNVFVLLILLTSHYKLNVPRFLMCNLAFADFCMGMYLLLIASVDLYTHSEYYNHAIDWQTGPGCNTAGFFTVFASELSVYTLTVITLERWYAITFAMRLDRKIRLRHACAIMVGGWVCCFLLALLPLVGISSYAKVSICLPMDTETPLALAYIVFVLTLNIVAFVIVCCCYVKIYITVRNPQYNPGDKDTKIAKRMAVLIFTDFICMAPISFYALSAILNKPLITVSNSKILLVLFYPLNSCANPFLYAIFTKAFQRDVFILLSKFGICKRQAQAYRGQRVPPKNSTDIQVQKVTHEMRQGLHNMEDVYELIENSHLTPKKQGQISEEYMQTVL
# In short: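 Screening of the Tox21 10K collection used HEK293 cells engineered with TSHR at 800 cells per well. After a 30-min room-temperature compound exposure, HTRF cAMP reagents were added and fluorescence recorded 1 h later.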
# [7] = qHTS assay to identify small molecule agonists of the hypoxia (HIF-1) signaling pathway - cell viability counter screen (AID 1224844; calls by dose curve; further: nearly all actives have a fitted effect of over 50% in size; further: potency means the concentration at half of the fitted maximal effect)
# In short: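 HRE-bla ME-180 cells in medium with 0.5% dialyzed FBS were preincubated 5 hrs at 37C, exposed to compounds for 17 hrs, then viability was read as CellTiter-Glo luminescence after 30 min at room temperature, in the reporter wells.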
# [8] = qHTS assay to identify small molecule agonists of H2AX (AID 1224845; active means well fitted activation curve with a large enough effect in the signal ratio in the repeat runs, not every such curve was filed as active; the % refers to the signal ratio)
# In short: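 Phospho-H2AX Ser139 measured by HTRF (ex 320 nm; em 665 and 620 nm) after 24 hr antibody incubation. Compounds, 15 concentrations, 0.76% DMSO, were applied to CHO-K1 cells for 3hr at 37C before lysis.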
# [9] = qHTS assay to identify small molecule agonists of the hypoxia (HIF-1) signaling pathway (AID 1224846; active means well fitted activation curve with a large enough effect in the signal ratio in the repeat runs, not every such curve was filed as active; the % refers to the signal ratio)
# In short: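 HRE-bla ME-180 cells (beta-lactamase reporter under hypoxia response element) were plated at 2,000 cells/well in medium with 0.5% dialyzed FBS, rested 5 hrs, then given compounds in DMSO for 17 hrs at 37C, 5% CO2. Reporter induction was read with CCF4-AM FRET substrate.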
# [10] = qHTS assay to identify small molecule agonists of H2AX - cell viability counter screen (AID 1224847; calls by dose curve; further: top concentration of the series differs between compounds; nearly all actives have a fitted effect of over 30% in size)
# In short: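 Cytotoxicity counter screen in wild-type CHO-K1 cells: a 3 hr compound treatment at 37C across 15 concentrations, followed by CellTiter-Glo luminescence to gauge viable cells.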
# [11] = qHTS RealTime-Glo MT Cell Viability Assay in HepG2 cells - 24 hour (AID 1224867); further: nearly all actives have a fitted effect of over 50% in size
# In short: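 Cells + NanoLuc/prosubstrate dispensed (600 cells/well) → 5 h at 37 C/5% CO2 → compounds in DMSO transferred → 40 h incubation at 37 C, luminescence read at 0, 8, 16, 24, 32, 40 h.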
# [12] = qHTS RealTime-Glo MT Cell Viability Assay in HEK293 cells - 32 hour (AID 1224868); further: nearly all actives have a fitted effect of over 50% in size; further: potency means the concentration at half of the fitted maximal effect; on activity change, negative = cytotoxic: top concentration of the series differs between compounds
# In short: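 Tox21 10K qHTS, HEK293, 600 cells/well, RealTime-Glo reagent co-dispensed with cells; 5 h preincubation, compound by pintool, 37 C, luminescence at 0–40 h.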
# [13] = A CellTox Green Cytotoxicity Assay to monitor cytotoxicity in HEK293 cells - 0 hour (AID 1224869); further: nearly all actives have a fitted effect of over 50% in size
# In short: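 HEK293 cells premixed with CellTox Green dye were seeded at 600 cells/well and left 5 h at 37 C/5% CO2 before pin transfer of 23 nL compound in DMSO. Fluorescence from dye bound to dead-cell DNA was read during 40 h treatment.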
# [14] = qHTS RealTime-Glo MT Cell Viability Assay in HepG2 cells - 40 hour (AID 1224870); further: nearly all actives have a fitted effect of over 50% in size
# In short: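 Real-time viability: cells seeded at 600 per well together with NanoLuc and cell-permeant prosubstrate, compounds added after 5 h incubation. Luminescence tracked at 0, 8, 16, 24, 32 and 40 h of exposure.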
# [15] = biological target: Nuclear receptor subfamily 1 group I member 3 (Homo sapiens) (UniProt Q14994); test: qHTS assay to identify small molecule agonists of the constitutive androstane receptor (CAR) signaling pathway (AID 1224839); further: nearly all actives have a fitted effect of over 15% in size; further: potency means the concentration at half of the fitted maximal effect;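 on activation: HepG2 cells stably carrying human CAR and a CYP2B6 luciferase reporter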
# Chain of Nuclear receptor subfamily 1 group I member 3 (Homo sapiens) (Q14994 whole entry, looked up): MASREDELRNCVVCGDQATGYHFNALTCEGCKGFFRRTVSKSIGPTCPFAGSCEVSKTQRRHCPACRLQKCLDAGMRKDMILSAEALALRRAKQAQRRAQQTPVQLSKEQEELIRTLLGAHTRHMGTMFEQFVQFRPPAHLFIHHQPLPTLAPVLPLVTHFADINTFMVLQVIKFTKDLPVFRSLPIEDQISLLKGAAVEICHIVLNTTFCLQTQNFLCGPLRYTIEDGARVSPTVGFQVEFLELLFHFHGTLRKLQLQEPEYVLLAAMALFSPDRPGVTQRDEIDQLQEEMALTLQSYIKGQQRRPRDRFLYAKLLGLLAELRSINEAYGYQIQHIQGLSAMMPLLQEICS
# In short: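 Cells were plated and incubated 4 hrs, then dosed with compounds at 15 concentrations. PK11195 was added to 0.75 uM final. After 24 hrs at 37 C, luciferase luminescence was measured.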
# [16] = biological target: Nuclear receptor subfamily 1 group I member 3 (Homo sapiens) (UniProt Q14994); test: qHTS assay to identify small molecule antagonists of the constitutive androstane receptor (CAR) signaling pathway (AID 1224838); further: nearly all actives have a fitted effect of over 40% in size
# In short: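 HepG2 cells stably co-transfected with hCAR and a CYP2B6-2.2kb luciferase reporter were seeded 4 h before compound addition at 15 concentrations. Cells were stimulated with 50 nM CITCO (final) for 24 h at 37 C; luciferase luminescence was then read.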
# [17] = qHTS assay to identify small molecule antagonists of the estrogen related receptor signaling pathway with the pleiotropic PPARgamma coactivator (PGC) from Tox21 10K library (AID 1224841; call rule not given here)
# In short: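 PGC/ERR reporter cells were seeded at 2,000 cells/well and held 6 hours at 37 C/5% CO2 before pin-tool addition of compounds in DMSO. After 18 hours at 37 C, One-Glo was added and luminescence read after 30 minutes at room temperature.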
# [18] = qHTS assay to identify small molecule agonists of the estrogen related receptor signaling pathway with the pleiotropic PPARgamma coactivator (PGC) from Tox21 10K library (AID 1224842); further: nearly all actives have a fitted effect of over 15% in size
# In short: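 Luminescence from One-Glo (30 min, room temperature) measured after PGC/ERR cells had 18 h at 37 C with pinned compound (23 nL in DMSO). Cells had been seeded at 2,000 per well and pre-incubated 6 h.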
# [19] = qHTS assay to identify small molecule antagonists of the estrogen related receptor (ERR) signaling pathway from Tox21 library (AID 1224848); further: nearly all actives have a fitted effect of over 50% in size
# In short: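 Antagonist-mode screen of the Tox21 10K library in an NTP-provided ERR reporter cell line; 18 h compound exposure at 37 C, luminescence measured with ONE-Glo.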
# [20] = qHTS assay to identify small molecule agonists of the estrogen related receptor (ERR) signaling pathway from Tox21 library (AID 1224849; calls by dose curve; further: nearly all actives have a fitted effect of over 15% in size); settings: ERR reporter cell line, ONE-Glo luciferase, 18 h; at 92.4 µM (top of the series) unless noted
# In short: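 ERR reporter cell line (NTP) seeded, rested 6 h at 37 C/5% CO2, then pinned with Tox21 compounds in DMSO. After 18 h at 37 C, ONE-Glo luciferase luminescence was read following 30 min at room temperature.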
compound,measurement,setting,value
c1ccc2sc(SSc3nc4ccccc4s3)nc2c1,"viability change, negative = cytotoxic",[1],0.18% [at 19 µM]
same,Potency,[2],10.7 µM (active)
same,"viability change, negative = cytotoxic",[3],1.07% [at 19 µM]
same,"activity change, negative = cytotoxicity",[4],11.8% [at 19 µM]
same,"viability change, negative = cytotoxic",[5],10.2% [at 19 µM]
same,activation,[6],-4.06% [at 19 µM]
same,"activity change, negative = cytotoxicity",[7],-3.54% [at 15.8 µM]
same,activation (H2AX phosphorylation),[8],0.89% [at 31.6 µM]
same,activation,[9],0.936% [at 15.8 µM]
same,"activity change, negative = cytotoxicity",[10],3.41% [at 31.6 µM]
same,"activity change, negative = cytotoxicity",[11],4.65% [at 15.8 µM]
same,"activity change, negative = cytotoxic",[12],12.7% [at 15.8 µM]
same,cytotoxicity,[13],4.7% [at 15.8 µM]
same,"activity change, negative = cytotoxic",[14],-0.0307% [at 15.8 µM]
CC(=O)OCC(=O)[C@@]1(OC(C)=O)[C@@H](C)C[C@H]2[C@@H]3C[C@H](F)C4=CC(=O)C=C[C@]4(C)[C@@]3(F)[C@@H](O)C[C@@]21C,Potency,[1],inactive
same,Potency,[2],inactive
same,Potency,[3],inactive
same,Potency,[4],inactive
same,Potency,[15],inactive
same,Potency,[5],inactive
same,Potency,[8],inactive
same,Potency,[10],inactive
same,Potency,[11],inactive
same,Potency,[12],inactive
same,Potency,[13],inactive
same,Potency,[14],inactive
CNc1c2c(nn1C)CCCC2,Potency,[1],inactive
same,Potency,[2],inactive
same,Potency,[3],inactive
same,Potency,[4],inactive
same,Potency,[5],inactive
same,Potency,[6],inactive
same,Potency,[7],inactive
same,Potency,[8],inactive
same,Potency,[10],inactive
same,Potency,[11],inactive
same,Potency,[12],inactive
same,Potency,[13],inactive
same,Potency,[14],inactive
O=C(/C=C/c1ccc([N+](=O)[O-])cc1)c1ccccc1,Potency,[1],54.6 µM (active)
same,Potency,[2],1.13 µM (active)
same,Potency,[3],61.3 µM (active)
same,Potency,[4],68.7 µM (active)
same,Potency,[5],54.6 µM (active)
same,Potency,[6],inactive
same,Potency,[7],24.6 µM (active)
same,Potency,[10],inactive
same,Potency,[12],24.6 µM (active)
same,Potency,[13],inactive
CNCc1ccc(NC(=O)c2c[nH]c3c2C(=O)CCC3)cc1,Potency,[1],inactive
same,Potency,[2],inactive
same,Potency,[3],inactive
same,Potency,[16],inactive
same,Potency,[15],1.72 µM (active)
same,Potency,[5],inactive
same,Potency,[17],inactive
same,Potency,[18],inactive
same,Potency,[6],inactive
same,Potency,[7],inactive
same,Potency,[8],inactive
same,outcome,[9],inactive
same,Potency,[10],inactive
same,Potency,[19],inactive
same,"activity change, positive = activation",[20],-17.3%
same,Potency,[11],inactive
same,Potency,[13],inactive
